Reference: PubChem BioAssay (Tox21)
Where “and” joins values, the source holds several entries; their conditions need not be identical. Equal values may be shown once. Inconclusive results are not listed. A call without a number means that no potency is given here. Calls of active or inactive are those of the source. Unless noted, the call rests on the fitted dose curve.

What was measured:
[1] = qHTS assay to identify small molecule agonists of the sonic hedgehog signaling (Shh) pathway (AID 1259368);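 further: NIH/3T3-derived 3T3Gli1-Luc cells carrying a stable Gli1-driven firefly luciferase reporter; series mostly up to about 92 µM; nearly all actives have a fitted effect of over 15% in size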
In short: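 Quantitative high-throughput format using a Gli1-driven firefly luciferase reporter line derived from NIH/3T3 cells. After a 24 hr compound treatment at 37 C and 5% CO2, luminescence reported Gli1 response element activity.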

[2] = qHTS assay to identify small molecule antagonists of the sonic hedgehog signaling (Shh) pathway (AID 1259369); further: nearly all actives have a fitted effect of over 45% in size
In short: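 Stable Gli1-Luc reporter NIH/3T3 clone; quantitative HTS in stimulated mode with conditioned medium. Luminescence measured after 24hr compound treatment at 37 C.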

[3] = molecular target: Estrogen receptor beta (Homo sapiens) (UniProt Q92731); assay: qHTS assay to identify small molecule agonists of the estrogen receptor beta (ER-beta) signaling pathway (AID 1259377; active means well fitted activation curve with a large enough effect in the signal ratio in the repeat runs, not every such curve was filed as active; the % refers to the signal ratio)
Sequence of Estrogen receptor beta (Homo sapiens) (Q92731 whole entry, looked up): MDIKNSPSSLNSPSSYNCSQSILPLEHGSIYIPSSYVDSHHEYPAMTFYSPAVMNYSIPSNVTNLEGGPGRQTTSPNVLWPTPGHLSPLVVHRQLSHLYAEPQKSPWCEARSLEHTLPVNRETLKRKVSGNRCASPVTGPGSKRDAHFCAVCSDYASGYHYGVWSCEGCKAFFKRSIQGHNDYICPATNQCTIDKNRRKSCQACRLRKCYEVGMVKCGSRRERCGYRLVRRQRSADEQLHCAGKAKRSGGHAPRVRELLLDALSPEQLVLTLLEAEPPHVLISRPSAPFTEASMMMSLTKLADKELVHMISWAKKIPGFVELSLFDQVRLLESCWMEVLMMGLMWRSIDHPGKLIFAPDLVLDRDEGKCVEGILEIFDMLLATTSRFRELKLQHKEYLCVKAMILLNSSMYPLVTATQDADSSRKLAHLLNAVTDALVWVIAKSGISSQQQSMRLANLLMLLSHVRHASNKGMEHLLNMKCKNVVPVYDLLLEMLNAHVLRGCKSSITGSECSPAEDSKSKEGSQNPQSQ
In short: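 ER-beta-UAS-bla HEK293T (GripTite) cells carrying a UAS-driven beta-lactamase reporter, in medium with 2% charcoal-stripped FBS, were exposed to compounds for 16 hr at 37C; LiveBLAzer B/G FRET substrate was then added and fluorescence read after 2 hours at room temperature.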

[4] = molecular target: Estrogen receptor beta (Homo sapiens) (UniProt Q92731); assay: qHTS assay to identify small molecule antagonists of the estrogen receptor beta (ER-beta) signaling pathway (AID 1259378; active means well fitted inhibition curve with a large enough effect in the signal ratio in the repeat runs, not every such curve was filed as active; the % refers to the signal ratio)
In short: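 ER-beta-UAS-bla HEK293T cells in 2% charcoal-stripped FBS medium treated with compound plus 1nM final 17-beta-estradiol for 16 hr at 37C. Beta-lactamase reporter read by FRET substrate fluorescence after 2 hours at room temperature.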

[5] = qHTS assay to identify small molecule agonists of the androgen receptor (AR) signaling pathway in the presence of an antagonist - cell viability counter screen (AID 1259379; active means well fitted curve in the direction sought with a large enough effect in the repeat runs; an effect the other way counts as inactive or inconclusive; further: nearly all actives have a fitted effect of over 25% in size; further: potency means the concentration at half of the fitted maximal effect)
In short: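 Nilutamide-containing (3.0uM final) MDA-kb2 cultures, 3,000 cells/well, were treated with compounds across 15 concentrations. After 16 hr at 37C with no CO2, cell viability was determined by CellTiter-Fluor fluorescence in the luciferase assay wells.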

[6] = qHTS assay to identify small molecule agonists of the estrogen receptor beta (ER-beta) signaling pathway - cell viability counter screen (AID 1259380; active means well fitted curve in the direction sought with a large enough effect in the repeat runs; an effect the other way counts as inactive or inconclusive; further: nearly all actives have a fitted effect of over 30% in size)
In short: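 Steps: plate ER-beta-UAS-bla HEK293T cells, rest 6 hr; add compounds in DMSO; incubate 16 hr at 37C, 5% CO2; add FRET substrate 2 hr; add CellTiter-Glo, wait 30 min at room temperature; read luminescence.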

[7] = qHTS assay to identify small molecule antagonists of the estrogen receptor beta (ER-beta) signaling pathway - cell viability counter screen (AID 1259382; active means well fitted curve in the direction sought with a large enough effect in the repeat runs; an effect the other way counts as inactive or inconclusive; further: series mostly up to about 92 µM; nearly all actives have a fitted effect of over 55% in size)
In short: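 Viability is scored by CellTiter-Glo luminescence (30 min, room temperature) in ER-beta-UAS-bla HEK293T wells already read for reporter fluorescence. Compound exposure lasts 16 hr at 37C alongside 1nM 17-beta-estradiol in charcoal-stripped serum medium.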

[8] = qHTS assay to identify small molecule agonists or antagonists of the thyroid stimulating hormone receptor (TSHR) signaling pathway - wild type cell line counter screen (AID 1259384)
In short: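 Wild-type Hek293 cells, 800/well, 18 h at 37C, then compound with Ro20-1724 for 30 min RT. cAMP by HTRF (cAMP-d2/anti-cAMP cryptate), 1 h RT, fluorescence read. 15 concentrations, triplicates.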

[9] = molecular target: Estrogen receptor (Homo sapiens) (UniProt P03372); assay: qHTS assay to identify small molecule agonists of the estrogen receptor alpha (ER-alpha) signaling pathway in the presence of an antagonist (AID 1259383); further: top concentration of the series differs between compounds; nearly all actives have a fitted effect of over 15% in size
Sequence of Estrogen receptor (Homo sapiens) (P03372 whole entry, looked up): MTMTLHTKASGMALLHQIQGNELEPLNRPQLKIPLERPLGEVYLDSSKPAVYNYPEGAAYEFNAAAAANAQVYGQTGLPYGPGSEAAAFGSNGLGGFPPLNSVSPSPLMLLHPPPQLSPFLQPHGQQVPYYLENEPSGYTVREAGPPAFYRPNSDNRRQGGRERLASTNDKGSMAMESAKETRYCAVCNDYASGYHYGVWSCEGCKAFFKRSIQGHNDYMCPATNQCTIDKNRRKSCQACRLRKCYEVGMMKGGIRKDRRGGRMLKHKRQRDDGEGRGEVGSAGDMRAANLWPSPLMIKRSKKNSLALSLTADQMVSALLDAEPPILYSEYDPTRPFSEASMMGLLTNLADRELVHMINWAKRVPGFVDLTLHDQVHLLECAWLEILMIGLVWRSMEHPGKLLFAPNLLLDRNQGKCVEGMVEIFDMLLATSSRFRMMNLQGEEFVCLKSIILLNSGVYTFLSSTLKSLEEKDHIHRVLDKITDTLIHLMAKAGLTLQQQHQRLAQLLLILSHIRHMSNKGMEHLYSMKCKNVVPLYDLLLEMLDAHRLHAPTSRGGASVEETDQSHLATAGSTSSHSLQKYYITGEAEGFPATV
In short: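 Readout was ERE-driven luciferase luminescence in VM7Luc4E2 cells, which express full-length ER-alpha endogenously. Compounds were tested at 15 concentrations for 22hr alongside 10.0nM ICI-182,780 (final concentration).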

[10] = molecular target: Androgen receptor (Homo sapiens) (UniProt P10275); assay: qHTS assay to identify small molecule agonists of the androgen receptor (AR) signaling pathway in the presence of an antagonist (AID 1259381); further: nearly all actives have a fitted effect of over 15% in size
Sequence of Androgen receptor (Homo sapiens) (P10275 whole entry, looked up): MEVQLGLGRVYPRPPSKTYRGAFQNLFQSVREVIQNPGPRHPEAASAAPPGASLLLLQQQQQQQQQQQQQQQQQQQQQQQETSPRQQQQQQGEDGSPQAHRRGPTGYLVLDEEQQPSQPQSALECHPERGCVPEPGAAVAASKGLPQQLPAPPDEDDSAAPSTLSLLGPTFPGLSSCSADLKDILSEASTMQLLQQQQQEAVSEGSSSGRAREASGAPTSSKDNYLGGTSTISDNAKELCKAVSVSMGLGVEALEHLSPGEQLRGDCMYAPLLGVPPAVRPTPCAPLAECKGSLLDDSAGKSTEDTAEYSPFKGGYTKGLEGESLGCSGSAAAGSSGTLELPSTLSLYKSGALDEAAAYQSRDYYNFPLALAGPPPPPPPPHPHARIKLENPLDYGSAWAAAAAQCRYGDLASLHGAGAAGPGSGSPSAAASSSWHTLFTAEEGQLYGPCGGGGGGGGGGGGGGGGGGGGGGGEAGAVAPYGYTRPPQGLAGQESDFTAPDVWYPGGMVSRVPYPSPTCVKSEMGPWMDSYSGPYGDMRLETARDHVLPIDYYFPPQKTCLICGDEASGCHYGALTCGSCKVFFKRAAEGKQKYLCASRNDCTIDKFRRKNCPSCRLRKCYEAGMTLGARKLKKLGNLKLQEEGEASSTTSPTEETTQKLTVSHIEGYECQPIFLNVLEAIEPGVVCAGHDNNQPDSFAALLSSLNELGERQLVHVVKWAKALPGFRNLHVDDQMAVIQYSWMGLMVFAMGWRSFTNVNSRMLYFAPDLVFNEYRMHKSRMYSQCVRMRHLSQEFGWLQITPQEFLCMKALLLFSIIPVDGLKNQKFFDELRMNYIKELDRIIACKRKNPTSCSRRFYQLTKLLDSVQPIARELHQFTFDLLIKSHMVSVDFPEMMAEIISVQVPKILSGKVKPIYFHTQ
In short: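 Reporter-gene luminescence from MDA-kb2 cells exposed 16hr at 37C (0% CO2) to 15-point compound titrations with 3.0uM final nilutamide as AR antagonist.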

N#Cc1ccccc1
outcome [1]: inactive
Potency [2]: inactive
Potency [3]: inactive
Potency [4]: inactive
Potency [5]: inactive
Potency [6]: inactive
outcome [7]: inactive
outcome [8]: inactive

CC(=O)c1ccc(O)cc1
outcome [1]: inactive
Potency [2]: inactive
Potency [4]: inactive
Potency [5]: inactive
Potency [6]: inactive
outcome [7]: inactive
Potency [9]: inactive
outcome [8]: inactive

CCOC(=O)c1ccc(N)cc1
outcome [1]: inactive
Potency [2]: inactive
Potency [3]: inactive
Potency [4]: inactive
Potency [5]: inactive
Potency [6]: inactive
outcome [7]: inactive
outcome [8]: inactive

C=CCCCCCCCCC(=O)O
outcome [1]: inactive
Potency [2]: inactive
Potency [3]: inactive
Potency [5]: inactive
Potency [6]: inactive
outcome [7]: inactive
outcome [8]: inactive

CCOCCOCCOCCO
outcome [1]: inactive
Potency [2]: inactive
Potency [3]: inactive
Potency [4]: inactive
Potency [5]: inactive
Potency [6]: inactive
outcome [7]: inactive
outcome [8]: inactive

N[C@H](Cc1c[nH]c2ccccc12)C(=O)O
outcome [1]: inactive
Potency [2]: inactive
Potency [3]: inactive
Potency [4]: inactive
Potency [5]: inactive
Potency [6]: inactive
outcome [7]: inactive
outcome [8]: inactive

O=C1c2ccccc2CCc2ccccc21
outcome [1]: inactive
Potency [2]: inactive
Potency [3]: inactive
Potency [4]: inactive
Potency [5]: inactive
Potency [6]: inactive
outcome [7]: inactive
outcome [8]: inactive

CN1C(=O)CC[C@H]1c1cccnc1
outcome [1]: inactive
Potency [2]: inactive
Potency [3]: inactive
Potency [4]: inactive
Potency [5]: inactive
Potency [6]: inactive
outcome [7]: inactive
outcome [8]: inactive

CC1(C)OC[C@@H]2O[C@@]3(C(=O)O)OC(C)(C)O[C@H]3[C@@H]2O1
outcome [1]: inactive
Potency [2]: inactive
Potency [3]: inactive
Potency [4]: inactive
Potency [5]: inactive
Potency [6]: inactive
outcome [7]: inactive
outcome [8]: inactive

COc1ccc(C)cc1N
outcome [1]: inactive
Potency [2]: inactive
Potency [5]: inactive
Potency [6]: inactive
Potency [10]: inactive
outcome [7]: inactive
Potency [9]: inactive
outcome [8]: inactive

CC(=O)OCCOC(C)=O
outcome [1]: inactive
Potency [2]: inactive
Potency [3]: inactive
Potency [4]: inactive
Potency [5]: inactive
Potency [6]: inactive
outcome [7]: inactive
Potency [9]: inactive
outcome [8]: inactive

CCCCC(C=O)CC (centres undefined)
outcome [1]: inactive
Potency [2]: inactive
Potency [3]: inactive
Potency [4]: inactive
Potency [5]: inactive
Potency [6]: inactive
outcome [7]: inactive
Potency [9]: inactive
outcome [8]: inactive

c1ccc(Oc2ccccc2)cc1
outcome [1]: inactive
Potency [2]: inactive
Potency [3]: inactive
Potency [4]: inactive
Potency [5]: inactive
Potency [6]: inactive
outcome [7]: inactive
outcome [8]: inactive

CCCCCCCCCCO
outcome [1]: inactive
Potency [2]: inactive
Potency [3]: inactive
Potency [5]: inactive
Potency [6]: inactive
outcome [7]: inactive
Potency [9]: inactive
outcome [8]: inactive

C=Cc1ccc(C)cc1
outcome [1]: inactive
Potency [2]: inactive
Potency [3]: inactive
Potency [4]: inactive
Potency [5]: inactive
Potency [6]: inactive
outcome [7]: inactive
outcome [8]: inactive

Nc1ccc(Cl)c(N)c1
outcome [1]: inactive
Potency [2]: inactive
Potency [3]: inactive
Potency [4]: inactive
Potency [5]: inactive
Potency [6]: inactive
outcome [7]: inactive
Potency [9]: inactive
outcome [8]: inactive

Clc1ccccn1
outcome [1]: inactive
Potency [2]: inactive
Potency [3]: inactive
Potency [4]: inactive
Potency [5]: inactive
Potency [6]: inactive
outcome [7]: inactive
outcome [8]: inactive

OCc1cccc(Oc2ccccc2)c1
outcome [1]: inactive
Potency [2]: inactive
Potency [4]: inactive
Potency [5]: inactive
Potency [6]: inactive
Potency [10]: inactive
outcome [7]: inactive
outcome [8]: inactive

O=[N+]([O-])c1ccc2nc[nH]c2c1
outcome [1]: inactive
Potency [2]: inactive
Potency [3]: inactive
Potency [4]: inactive
Potency [5]: inactive
Potency [6]: inactive
outcome [7]: inactive
Potency [9]: inactive
outcome [8]: inactive

O=C(O)/C=C/C(=O)O
outcome [1]: inactive
Potency [2]: inactive
Potency [3]: inactive
Potency [4]: inactive
Potency [5]: inactive
Potency [6]: inactive
outcome [7]: inactive
outcome [8]: inactive

C[Si]1(C)O[Si](C)(C)O[Si](C)(C)O[Si](C)(C)O1
outcome [1]: inactive
Potency [2]: inactive
Potency [3]: inactive
Potency [4]: inactive
Potency [5]: inactive
Potency [6]: inactive
outcome [7]: inactive
Potency [9]: inactive
outcome [8]: inactive

O=C1C(c2[nH]c3ccccc3c2O)=Nc2ccccc21
outcome [1]: inactive
Potency [2]: inactive
Potency [4]: inactive
Potency [5]: inactive
Potency [6]: inactive
outcome [7]: inactive
outcome [8]: inactive

CCCCCCCCCCN
outcome [1]: inactive
Potency [2]: inactive
Potency [3]: inactive
Potency [4]: inactive
Potency [5]: inactive
Potency [6]: inactive
outcome [7]: inactive
outcome [8]: inactive

NCCCCCCN
outcome [1]: inactive
Potency [2]: inactive
Potency [5]: inactive
Potency [6]: inactive
outcome [7]: inactive
outcome [8]: inactive

CCO[Si](CCCN)(OCC)OCC
outcome [1]: inactive
Potency [2]: inactive
Potency [5]: inactive
Potency [6]: inactive
outcome [7]: inactive
Potency [9]: inactive
outcome [8]: inactive

O=C(O)CCCCCCCCC(=O)O
outcome [1]: inactive
Potency [2]: inactive
Potency [5]: inactive
Potency [6]: inactive
outcome [7]: inactive
outcome [8]: inactive

O=S(=O)(O)c1ccc(N=Nc2c(O)ccc3cc(S(=O)(=O)O)ccc23)cc1
outcome [1]: inactive
Potency [2]: inactive
Potency [5]: 54.7 µM (active) and 30.6 µM (active)
Potency [6]: inactive
outcome [7]: inactive
Potency [9]: inactive

CCNc1cccc(C)c1
outcome [1]: inactive
Potency [2]: inactive
Potency [5]: inactive
Potency [6]: inactive
outcome [7]: inactive
Potency [9]: inactive
outcome [8]: inactive
